Results on 25 molecules are retold here after PubChem BioAssay (NCATS).

Results filed as inconclusive are left out. The source made the active and inactive calls. Unless noted, calls follow the shape of the dose curve; as a rule, active = well fitted curve in the direction sought with a large enough effect; inconclusive = small, poorly fitted or top-dose-only effect, or another doubt; inactive = no such curve, though single readings can be large; an effect the other way counts as inactive or inconclusive.

Experiment [1] is described as follows: High Content Imaging Cell-Based qHTS for Inhibitors of the mTORC1 Signaling Pathway in MEF Cells (AID 2667). Also: potency is read from the fitted curve at half-maximal effect. Conditions: series mostly up to 38.3 µM. Summed up: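 Immunofluorescence for rpS6 phosphorylation in MEFs of Tsc2-/-, p53-/- background rescued with WT Tsc2. Compound exposure lasted 24 hrs. Inhibition was scored against rapamycin-treated control wells.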
Background: qHTS replaces the single test concentration by a dilution series.

Experiment [2] in a line: Cytometry Cell-Based qHTS for Inhibitors of the mTORC1 Signaling Pathway in MEF cells (AID 2668).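 Also: Tsc2-/- p53-/- mouse embryonic fibroblasts stably re-expressing wild-type Tsc2; percent cells positive for phospho-rpS6 Ser235/236 relative to propidium iodide stain.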 To be noted: mTORC1 pathway readout; series mostly up to 38.3 µM. Summed up:
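MEFs (Tsc2-/-, p53-/- stably expressing WT Tsc2) treated 24 h at 37 degree Celsius, fixed, stained with Alexa-488 anti-phospho-rpS6 Ser235/236 and propidium iodide; Acumen laser scanning. Reported as % positive cells, phospho-S6 normalized to PI.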

A short description of experiment [3]: Validation screen for inhibitors of Lassa infection (AID 463096; calls by dose curve). Conditions: Lassa virus infection, cell-based; series mostly up to 46.1 µM.
The nature of experiment [4]: Validation screen for small molecules that induce DNA re-replication in MCF 10A normal breast cells (AID 463097). Also: nearly all actives have a fitted effect of over 60% in size. Conditions: MCF 10A cells, DNA re-replication phenotype imaging; series mostly up to 46.1 µM. Summed up:
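MCF 10A cells exposed to compound 48 hr at 37 C, 5% CO2, then Hoechst-stained 40 min. Laser-scanning imaging of nuclear DNA content (405 nm ex, 500-530 nm em); re-replication scored as rise in nuclei with elevated fluorescence intensity.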

Experiment [5] has as its target Ubiquitin carboxyl-terminal hydrolase 2 (Homo sapiens) (UniProt O75604). Kind of experiment: qHTS Validation Assay for Inhibitors of Ubiquitin-specific Protease USP2a Using CHOP2 as the Reporter (AID 463106). Conditions: USP2a cleavage of CHOP2 reporter, enzymatic; series mostly up to 38.3 µM. Summed up:
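10nM USP2 core + cpd, 30min RT; add 25nM Ub-CHOP2/25nM substrate; 60min RT; FI 485/531nm. Buffer Tris pH 8.0, CaCl2, BME, CHAPS. Norm. to NEM = 100% inhibition; time-zero read flags fluorescent artifacts.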

In experiment [6] the target is DNA polymerase III PolC-type (Bacillus subtilis (strain 168)) (UniProt P13267). Description: qHTS Validation Assay for the Inhibitors of DNA Replication in Gram-Positive Bacteria (AID 485295).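 Also: PicoGreen fluorescence of double-stranded DNA made on primed circular M13 template.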 To be noted: Gram-positive bacterial DNA replication assay; series mostly up to 57.1 µM. Summed up:
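Reconstituted B. subtilis Pol III holoenzyme (PolC, beta clamp, SSB, primase) preincubated with compound, then M13Gori single-stranded circular template with dNTPs/NTPs added; room temperature reaction. Stopped with EDTA/PicoGreen; dsDNA fluorescence read, EDTA as full-inhibition control.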

Experiment [7] addresses Tumor susceptibility gene 101 protein (Homo sapiens) (UniProt Q99816). Description: qHTS Validation Assay for Iinhibitors of HIV-1 Budding by Blocking the Interaction of PTAP/TSG101 (AID 485342; calls by dose curve). To be noted: TSG101-PTAP binding, fluorescence polarization, 4-point titration; series mostly up to 115 µM. Summed up:
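Tsg101 binding domain (10 uM) with FITC-labeled PTAP peptide (50 nM) in HEPES pH 7.5 buffer, 20 min at r.t. with compounds. Binding measured by fluorescence polarization.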

The nature of experiment [8]: qHTS Validation Assay to Find Inhibitors of Chronic Active B-Cell Receptor Signaling (AID 485345; active = well fitted curve in the direction sought with a large enough effect in the main read-out, with a control signal flat, not every such curve was filed as active). Conditions: ABC-DLBCL cells, chronic BCR signaling reporter, CBG luciferase; series mostly up to 46.1 µM. Summed up:
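Read-out: ratio of filter-corrected green (IkappaBalpha fusion) to red (native) luciferase signal in doxycycline-induced TMD8 cells after 4 h at 37C. Titration spanned 46 uM–3 nM; Data were normalised to basal cells and 10 uM MG-132 wells.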

In experiment [9] the target is Beta-2 adrenergic receptor (Homo sapiens) (UniProt P07550). Description: qHTS validation assay of beta-arrestin-biased ligands of beta2-adrenergic receptor (AID 485366). To be noted: cell-based beta-arrestin recruitment to ADRB2, qHTS; series mostly up to 46.1 µM. Summed up: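 Tango cells expressing recombinant beta2-AR and beta-arrestin with tTA-driven luciferase, in DMEM with 1% FBS. Compounds were titrated up to 46 microM for 18 hr at 37 degrees C. Luminescence was read 15 min after substrate; curves were fitted and class-assigned.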
Chain of Beta-2 adrenergic receptor (Homo sapiens) (P07550 whole entry, looked up): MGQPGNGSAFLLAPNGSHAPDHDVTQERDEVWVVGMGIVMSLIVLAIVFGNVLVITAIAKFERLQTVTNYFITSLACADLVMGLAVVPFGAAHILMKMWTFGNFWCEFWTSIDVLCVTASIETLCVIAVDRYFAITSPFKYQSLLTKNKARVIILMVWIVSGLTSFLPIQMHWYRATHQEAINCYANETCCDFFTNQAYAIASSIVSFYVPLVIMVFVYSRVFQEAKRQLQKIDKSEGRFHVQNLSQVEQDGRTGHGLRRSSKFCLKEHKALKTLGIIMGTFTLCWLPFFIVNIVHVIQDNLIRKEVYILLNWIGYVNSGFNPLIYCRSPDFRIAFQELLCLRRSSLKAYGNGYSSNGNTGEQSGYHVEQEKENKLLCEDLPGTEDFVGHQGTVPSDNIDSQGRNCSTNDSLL

Experiment [10] addresses ATP-dependent 6-phosphofructokinase (Trypanosoma brucei brucei) (UniProt O15648). Description: qHTS Validation Assay to Find Inhibitors of T. brucei phosphofructokinase (AID 485368). Also: potency is read from the fitted curve at half-maximal effect. To be noted: T. brucei PFK enzyme assay, qHTS 7-point titration; series mostly up to 57.5 µM. Summed up:
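Activity was read as ADP production by luminescence (ADP-Glo) after 45 min at room temperature. The enzyme was 1.25nM PFK in 0.1M TEA pH 8.0 with 0.5 mM F6P, 0.1mM ATP and 5 mM MgCl2. Compounds were titrated up to 57 uM and % activity normalized to no-enzyme and full-enzyme controls.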

Chain of Tumor susceptibility gene 101 protein (Homo sapiens) (Q99816 whole entry, looked up, the tested form may be a part): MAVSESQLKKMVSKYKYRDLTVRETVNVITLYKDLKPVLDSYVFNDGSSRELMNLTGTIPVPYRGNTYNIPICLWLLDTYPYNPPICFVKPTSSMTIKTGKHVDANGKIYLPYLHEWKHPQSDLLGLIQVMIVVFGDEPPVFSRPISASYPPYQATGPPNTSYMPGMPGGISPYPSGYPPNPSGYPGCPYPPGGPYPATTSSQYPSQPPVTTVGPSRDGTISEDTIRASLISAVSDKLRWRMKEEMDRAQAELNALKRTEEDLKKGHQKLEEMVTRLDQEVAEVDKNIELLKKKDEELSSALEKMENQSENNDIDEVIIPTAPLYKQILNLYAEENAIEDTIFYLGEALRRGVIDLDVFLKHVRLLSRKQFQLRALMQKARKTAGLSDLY
Chain of ATP-dependent 6-phosphofructokinase (Trypanosoma brucei brucei) (O15648 whole entry, looked up): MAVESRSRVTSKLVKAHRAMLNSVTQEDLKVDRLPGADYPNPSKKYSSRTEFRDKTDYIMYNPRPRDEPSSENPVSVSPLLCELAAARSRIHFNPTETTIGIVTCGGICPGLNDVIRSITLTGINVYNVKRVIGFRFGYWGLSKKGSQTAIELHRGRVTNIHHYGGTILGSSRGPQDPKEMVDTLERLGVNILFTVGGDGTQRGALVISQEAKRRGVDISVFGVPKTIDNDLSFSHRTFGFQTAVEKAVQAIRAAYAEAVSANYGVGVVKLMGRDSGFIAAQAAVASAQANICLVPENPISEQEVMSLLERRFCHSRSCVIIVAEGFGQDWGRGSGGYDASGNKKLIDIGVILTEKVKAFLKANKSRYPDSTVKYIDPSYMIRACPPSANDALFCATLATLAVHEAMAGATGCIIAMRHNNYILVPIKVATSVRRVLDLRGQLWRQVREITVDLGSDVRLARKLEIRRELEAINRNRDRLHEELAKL
Chain of Ubiquitin carboxyl-terminal hydrolase 2 (Homo sapiens) (O75604 whole entry, looked up): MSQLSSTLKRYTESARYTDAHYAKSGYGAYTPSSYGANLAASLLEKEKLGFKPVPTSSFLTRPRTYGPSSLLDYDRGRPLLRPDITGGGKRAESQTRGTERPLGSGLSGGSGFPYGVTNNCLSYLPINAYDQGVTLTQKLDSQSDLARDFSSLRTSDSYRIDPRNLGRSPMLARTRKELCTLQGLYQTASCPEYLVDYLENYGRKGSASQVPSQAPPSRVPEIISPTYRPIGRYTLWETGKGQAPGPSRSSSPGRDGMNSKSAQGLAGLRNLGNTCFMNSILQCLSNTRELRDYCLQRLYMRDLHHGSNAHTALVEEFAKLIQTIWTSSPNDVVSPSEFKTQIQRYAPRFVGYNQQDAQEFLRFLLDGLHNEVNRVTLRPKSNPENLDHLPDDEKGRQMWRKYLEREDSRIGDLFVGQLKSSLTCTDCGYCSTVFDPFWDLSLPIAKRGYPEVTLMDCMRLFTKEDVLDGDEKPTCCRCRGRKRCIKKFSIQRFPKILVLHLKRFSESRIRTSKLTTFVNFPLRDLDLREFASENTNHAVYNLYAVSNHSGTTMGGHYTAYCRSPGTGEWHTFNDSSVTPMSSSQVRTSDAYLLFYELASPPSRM
Chain of DNA polymerase III PolC-type (Bacillus subtilis (strain 168)) (P13267 whole entry, looked up): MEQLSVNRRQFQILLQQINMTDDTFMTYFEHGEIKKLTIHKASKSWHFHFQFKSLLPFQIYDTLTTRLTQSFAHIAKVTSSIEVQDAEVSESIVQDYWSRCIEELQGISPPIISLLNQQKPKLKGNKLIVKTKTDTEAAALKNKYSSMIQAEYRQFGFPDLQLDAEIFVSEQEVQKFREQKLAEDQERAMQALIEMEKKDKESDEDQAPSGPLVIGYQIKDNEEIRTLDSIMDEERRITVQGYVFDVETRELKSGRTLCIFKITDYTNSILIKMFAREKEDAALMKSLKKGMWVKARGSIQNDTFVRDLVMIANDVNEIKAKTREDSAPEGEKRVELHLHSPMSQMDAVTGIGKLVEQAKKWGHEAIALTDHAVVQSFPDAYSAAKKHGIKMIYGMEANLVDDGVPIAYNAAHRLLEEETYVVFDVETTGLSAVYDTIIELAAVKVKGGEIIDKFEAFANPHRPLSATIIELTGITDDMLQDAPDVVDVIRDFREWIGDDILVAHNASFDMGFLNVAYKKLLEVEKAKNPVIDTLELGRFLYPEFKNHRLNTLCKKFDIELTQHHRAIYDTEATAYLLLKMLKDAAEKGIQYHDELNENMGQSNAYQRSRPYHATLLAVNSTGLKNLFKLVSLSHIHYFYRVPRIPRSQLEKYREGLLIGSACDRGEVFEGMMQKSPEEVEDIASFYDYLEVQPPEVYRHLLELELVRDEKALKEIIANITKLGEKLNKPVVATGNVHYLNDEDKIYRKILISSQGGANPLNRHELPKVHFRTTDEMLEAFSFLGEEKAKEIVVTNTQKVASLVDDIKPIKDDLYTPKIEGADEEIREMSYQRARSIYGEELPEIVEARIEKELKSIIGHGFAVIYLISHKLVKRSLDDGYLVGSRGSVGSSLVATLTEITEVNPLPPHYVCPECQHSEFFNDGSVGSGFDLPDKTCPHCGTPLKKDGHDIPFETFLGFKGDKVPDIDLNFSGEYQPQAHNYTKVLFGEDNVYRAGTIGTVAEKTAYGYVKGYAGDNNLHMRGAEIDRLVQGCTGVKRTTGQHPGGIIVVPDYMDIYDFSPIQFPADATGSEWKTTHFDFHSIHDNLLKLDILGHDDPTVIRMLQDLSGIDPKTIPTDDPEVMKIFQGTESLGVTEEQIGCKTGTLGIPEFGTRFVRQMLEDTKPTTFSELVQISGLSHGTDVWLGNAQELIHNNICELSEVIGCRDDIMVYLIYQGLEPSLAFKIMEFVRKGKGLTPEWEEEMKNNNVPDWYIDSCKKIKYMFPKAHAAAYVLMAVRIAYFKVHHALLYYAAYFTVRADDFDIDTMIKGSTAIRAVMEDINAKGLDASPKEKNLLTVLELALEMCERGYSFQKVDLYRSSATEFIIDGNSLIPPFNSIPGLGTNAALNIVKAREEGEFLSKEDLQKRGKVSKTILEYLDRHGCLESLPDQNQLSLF

`CCCN(CCC)[C@@H]1CCc2cccc(O)c2C1`: the Potency result in experiment [1], in experiment [2], in [3], in experiment [4], in experiment [5] and in experiment [6] was “inactive” each time. Moreover, the Potency entry in [8] and in experiment [10] was “inactive” throughout. Moreover, the molecule was called inactive in [7] and in [9].

Regarding `CC(=O)NBr`, the Potency entry in experiment [1], in experiment [2], in experiment [3], in [4], in experiment [5] and in experiment [6] was “inactive” throughout. Moreover, the Potency entry in experiment [8] and in experiment [10] was “inactive” each time. In addition, the molecule was classed as inactive in experiment [7] and in experiment [9].

As for `CC(N)c1cccc(Cl)c1Cl` (stereo not given), the Potency result in experiment [1], in experiment [2], in experiment [3], in experiment [4], in [5] and in [8] was “inactive” each time. Besides, the call in [7] and in [9] was inactive.

For the molecule `NC(C(=O)O)c1cc(=O)[nH]o1` (stereo not given), the Potency result in [1], in experiment [2], in experiment [3], in experiment [4], in experiment [5] and in [6] was “inactive” throughout. Besides, the Potency result in experiment [8] and in experiment [10] was “inactive” throughout. Also, the result in [7] and in experiment [9] was inactive.

Regarding `C[N+](C)(C)CC#CCOC(=O)Nc1cccc(Cl)c1`, the Potency entry in experiment [1], in experiment [2], in [3], in experiment [4], in [5] and in [8] was “inactive” throughout. In addition, in experiment [10], the Potency entry was “inactive”. The call in [7] and in experiment [9] was inactive.

On to `C[C@@H]1O[C@H](C[N+](C)(C)C)CS1`, for which the Potency result in experiment [1], in experiment [2], in experiment [3], in experiment [4], in experiment [5] and in experiment [6] was “inactive” each time. Besides, the Potency result in [8] and in [10] was “inactive” in each case. Also, the outcome in experiment [7] and in experiment [9] was inactive.

Regarding `CCCN(CCC)C1Cc2cc(OC)c(OC)cc2C1`, the Potency result in experiment [1], in experiment [2], in experiment [3], in [4], in experiment [5] and in experiment [6] was “inactive” throughout. The Potency result in [8] was “inactive”. The molecule was classed as inactive in [7] and in [9].

Consider `CN1CCc2cccc(Cl)c2CC1`, for which the Potency result in experiment [1], in experiment [2], in experiment [3], in experiment [4], in experiment [5] and in [8] was “inactive” each time. For the same molecule, the molecule was classed as inactive in experiment [7] and in experiment [9].

On to `C=CCN1C[C@@H](C)N([C@H](c2ccc(C(=O)N(CC)CC)cc2)c2cccc(OC)c2)C[C@@H]1C`, for which the Potency result in [1], in [2], in [3], in [4], in experiment [5] and in experiment [6] was “inactive” each time. The Potency entry in [8] was “inactive”. In addition, the molecule was called inactive in experiment [7] and in experiment [9].

As for `NC(=O)c1cc(N2CC2)c([N+](=O)[O-])cc1[N+](=O)[O-]`, the Potency entry in [1], in experiment [2], in [3], in [4], in [5] and in experiment [6] was “inactive” in each case. Moreover, the Potency entry in [8] and in [10] was “inactive” in each case. Further, the call in [7] and in [9] was inactive.

For the molecule `Cc1o[nH]c(=O)c1CC(N)C(=O)O` (stereo not given), the Potency result in experiment [1], in experiment [2], in [3], in experiment [4], in experiment [5] and in experiment [6] was “inactive” throughout. In addition, the Potency entry in experiment [8] and in experiment [10] was “inactive” each time. Also, the call in [7] and in experiment [9] was inactive.

As for `C[C@H](N)Cc1cccc(C(F)(F)F)c1`, the Potency entry in [1], in [2], in [5], in experiment [8] and in [10] was “inactive” throughout. Moreover, the outcome in experiment [7] and in experiment [9] was inactive.

With `Cc1cc([C@@H]2CCCN2C)on1`, the Potency entry in experiment [1], in [2], in [5], in experiment [6] and in experiment [8] was “inactive” in each case. The call in experiment [7] and in experiment [9] was inactive.

`NC(N)=NOCC[C@H](N)C(=O)O`: the Potency entry in experiment [1], in experiment [2], in [3], in experiment [4], in experiment [5] and in [8] was “inactive” in each case. Further, the Potency entry in experiment [10] is “inactive”. For the same molecule, the outcome in experiment [7] and in [9] was inactive.

Regarding `CC(N)Cc1c[nH]c2ccc(OCc3cccs3)cc12` (stereo not given), the Potency in experiment [1] was 13.1 µM (active). The Potency result in [3], in experiment [4], in experiment [5], in [6], in experiment [8] and in experiment [10] was “inactive” throughout. The outcome in experiment [7] and in [9] was inactive.

`CN1C2CCC1CC(OC(c1ccccc1)c1ccccc1N)C2` (stereo not given): the Potency result in [1], in experiment [3], in [4], in experiment [5], in experiment [6] and in experiment [8] was “inactive” each time. In addition, the Potency entry in [10] is “inactive”. The call in experiment [7] and in experiment [9] was inactive.

Turning to `NCC(O)c1cc(O)c(O)cc1F` (stereo not given), the Potency result in [1], in experiment [2], in [3], in [4], in experiment [5] and in experiment [8] was “inactive” in each case. The call in experiment [7] and in experiment [9] was inactive. Besides, the Potency in experiment [10] was 4.78 µM (active).

In the case of `C=CCN(C1=NCCN1)c1c(Cl)cccc1Cl`, the Potency entry in experiment [1], in experiment [2], in experiment [5], in [6], in experiment [8] and in experiment [10] was “inactive” throughout. Also, the molecule was classed as inactive in experiment [7] and in experiment [9].

Regarding `CCCN(CCC)CCc1c[nH]c2ccc(C(N)=O)cc12`, the Potency result in experiment [1], in [2], in experiment [4], in experiment [5], in experiment [6] and in experiment [8] was “inactive” each time. In experiment [10], the Potency result was “inactive”. Also, the outcome in experiment [7] and in experiment [9] was inactive.

For the molecule `CC(C)[C@@]1(NC(=O)[C@@H]2C[C@@H]3c4cccc5[nH]cc(c45)C[C@H]3N(C)C2)O[C@@]2(O)[C@@H]3CCCN3C(=O)[C@H](Cc3ccccc3)N2C1=O`, the Potency result in experiment [1], in experiment [2], in experiment [5], in [6], in experiment [8] and in experiment [10] was “inactive” each time. Also, the call in experiment [7] and in experiment [9] was inactive.

As for `C[N+]1(C)CCN(c2ccccc2)CC1`, the Potency result in [1], in experiment [2], in experiment [3], in experiment [4] and in [5] was “inactive” each time. Also, the molecule was called inactive in experiment [7] and in experiment [9].

With `c1ccc2cc(CC3=NCCN3)ccc2c1`, the Potency entry in experiment [1], in experiment [2], in [3], in experiment [4], in experiment [5] and in experiment [8] was “inactive” in each case. Moreover, the Potency result in [10] was “inactive”. In addition, the outcome in experiment [7] and in [9] was inactive.

Take `CN1CC[C@@]2(C)c3cc(OC(=O)Nc4ccccc4)ccc3N(C)[C@@H]12`: the Potency entry in experiment [1], in experiment [2], in [5] and in [6] was “inactive” throughout. The call in [7] and in [9] was inactive.

`CC(N)Cc1c[nH]c2ccc(O)cc12` (stereo not given): the Potency entry in [1], in [2], in experiment [3], in experiment [4], in [5] and in [8] was “inactive” throughout. Besides, the Potency result in experiment [10] was “inactive”. Further, the outcome in experiment [7] and in [9] was inactive.

On to `COc1ccc2c(c1O)-c1cccc3c1[C@@H](C2)N(C)CC3`, for which the Potency entry in experiment [1], in experiment [2], in experiment [5] and in experiment [6] was “inactive” each time. The call in experiment [7] and in [9] was inactive.
